The panel holds about 79,000 compounds, 15% with a hit somewhere; the sample as a whole holds those more often. A number with no mark means an inactive call. Active and inactive are the calls of the source. No stated cut-off is given here; in the data, active means growth inhibition above about 70%; inactive means the rest.
Tests used:
[1] = NCI Yeast Anticancer Drug Screen. Data for the rad50 strain (AID 155);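 further: 0% = growth of vehicle-only cultures of the same strain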; conditions: S. cerevisiae rad50 strain growth inhibition, stronger effect = higher value
Procedure, shortened: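 Compounds were tested on a yeast strain with an engineered DNA damage repair alteration; the reported value is growth inhibition normalised to vehicle treatment.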

[2] = NCI Yeast Anticancer Drug Screen. Data for the mec2-1 strain (AID 157); conditions: S. cerevisiae mec2-1 strain, stronger effect = higher value
Procedure, shortened: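 Strain: mec2-1 (DNA repair/cell cycle alteration). Compound exposure, then growth measured; inhibition expressed relative to vehicle.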

[3] = NCI Yeast Anticancer Drug Screen. Data for the sgs1 mgt1 strain (AID 161);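 further: 0% = growth of cultures given vehicle only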; conditions: S. cerevisiae sgs1 mgt1 strain, stronger effect = higher value
Procedure, shortened: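 Genetically altered yeast, compound exposure, growth inhibition relative to vehicle.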

[4] = NCI Yeast Anticancer Drug Screen. Data for the cln2 rad14 strain (AID 165);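 further: 0% = growth equal to vehicle treated cultures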; conditions: S. cerevisiae cln2 rad14 strain, stronger effect = higher value
Procedure, shortened: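 Compounds are applied to the cln2 rad14 yeast strain, and growth is then compared with that of vehicle-treated cultures to give inhibition.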

[5] = NCI Yeast Anticancer Drug Screen. Data for the bub3 strain (AID 167); conditions: S. cerevisiae bub3 mutant strain, stronger effect = higher value
Procedure, shortened: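 Growth of a checkpoint-deficient yeast mutant is measured after compound exposure. Values represent inhibition relative to vehicle.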

[6] = NCI Yeast Anticancer Drug Screen. Data for the mlh1 rad18 strain (AID 175); conditions: S. cerevisiae mlh1 rad18 strain growth inhibition, stronger effect = higher value
Procedure, shortened: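 Read-out is yeast growth inhibition, calculated against vehicle-only controls. The compound was applied to a strain engineered with DNA damage repair alterations.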

[7] = at 5.0 µM (retest, dose inferred, filed as 0.5)
[8] = at 50.0 µM (retest, dose inferred, filed as 5.0)

Row | SMILES | growth inhibition [1, 7] [%] | growth inhibition [1, 8] | growth inhibition ([1]; at 50.0 µM) | growth inhibition [2, 7] [%] | growth inhibition [2, 8] | growth inhibition ([2]; at 50.0 µM) | growth inhibition [3, 7] [%] | growth inhibition [3, 8] | growth inhibition ([3]; at 50.0 µM) | growth inhibition [4, 7] [%] | growth inhibition [4, 8] | growth inhibition ([4]; at 50.0 µM) | growth inhibition [5, 7] [%] | growth inhibition [5, 8] | growth inhibition ([5]; at 50.0 µM) | growth inhibition [6, 7] [%] | growth inhibition [6, 8] | growth inhibition ([6]; at 50.0 µM)
1 | O=C(Nc1ccc(C(F)(F)F)cc1[N+](=O)[O-])C(=O)C(C(=O)c1ccc2ccccc2c1)C1OC(=O)c2ccccc21 (stereo not given) | 26 | 26% | 2.05% | 10 | 10% | 4.85% | 8 | 8% | 13.9% | 15 | 15% | -28.6% | 9 | 9% | 22.7% | 10 | 10% | 10.2%
2 | OC(/C=C/c1ccccc1)(c1ccccc1)c1nc2ccccc2s1 (stereo not given) | 35 | 98% (active) | -8% | 59 | 98% (active) | 1.95% | 5 | 97% (active) | -11.3% | 26 | 93% (active) | -23.1% | 6 | 98% (active) | -12.8% | 20 | 96% (active) | -3.45%
3 | Cc1[nH]ccc2c(C)c3nc4ccccc4c3cc12 | 47 | 97% (active) | 90% (active) | 10 | 87% (active) | 88.3% (active) | 14 | 87% (active) | 90.5% (active) | 4 | 82% (active) | 82.9% (active) | 9 | 73% (active) | 89% (active) | 13 | 95% (active) | 90.3% (active)
4 | CCCCCCC(Sc1n[nH]c(=O)[nH]c1=O)C(=O)OCC (stereo not given) | 3 | 76% (active) | 61.5% | -1 | 80% (active) | 52.9% | 1 | 88% (active) | 77.6% (active) | 3 | 83% (active) | 52% | 2 | 77% (active) | 43.5% | -2 | 89% (active) | 61.1%
5 | O=C(c1ccc(Cl)cc1)C1OC12C(=O)Nc1c(Cl)cc(Cl)cc12 (stereo not given) | 1 | 99% (active) | 99.2% (active) | 3 | 99% (active) | 99.2% (active) | 22 | 99% (active) | 99.2% (active) | 5 | 99% (active) | 99.1% (active) | -1 | 99% (active) | 99.2% (active) | 4 | 99% (active) | 98.5% (active)
6 | CSC(=S)n1nc(-c2cccs2)c(N=Nc2ccc(Cl)cc2)c1C(F)(F)F | 29 | 63% | 83.8% (active) | 1 | 86% (active) | 93.4% (active) | 20 | 75% (active) | 46.5% | 14 | 49% | 65.4% | 14 | 87% (active) | 75.3% (active) | 19 | 56% | 96.1% (active)
7 | c1ccc2c(c1)ccc1ncccc12 | 8 | 70% (active) | 81.8% (active) | 3 | 23% | 3.15% | 0 | 38% | 47.6% | 2 | 10% | -12.2% | 6 | 62% | 46.9% | 6 | 43% | 64.8%
8 | CC(=O)c1ccc2c(c1)CC1(C2)Cc2cc3c(c(C(=O)O)c2C1)CCC3 (stereo not given) | 0 | 95% (active) | 90.3% (active) | 10 | 95% (active) | 90.1% (active) | 34 | 99% (active) | 94.5% (active) | -3 | 95% (active) | 95% (active) | 1 | 95% (active) | 85.8% (active) | 15 | 97% (active) | 88.6% (active)
9 | CC(=O)OC(OC(C)=O)c1ccc2ccc3cccc4ccc1c2c34 | 16 | 89% (active) | 63.4% | -1 | 78% (active) | 45.8% | -16 | 84% (active) | 61% | 3 | 78% (active) | 45.2% | -17 | 85% (active) | 69% | -3 | 89% (active) | 71.7% (active)
10 | C/C=C(\CCC1NCCc2c1[nH]c1ccccc21)[Si](C)(C)C (stereo not given) | -20 | 99% (active) | 96.3% (active) | -4 | 99% (active) | 86.5% (active) | 19 | 99% (active) | 93.1% (active) | 4 | 99% (active) | 75.3% (active) | 11 | 98% (active) | 77.8% (active) | -21 | 100% (active) | 95.8% (active)
